# What was measured:
# Experiment in all cases: DAPPL (digital affinity profiling via proximity ligation, sequencing); 10 mM Tris-HCl pH 7.5, 50 mM NaCl, 1 mM DTT, 4% glycerol, room temperature, 30 min; GST-TFs on glutathione beads, 16-mer random dsDNA library, 0.1% formaldehyde crosslink after washing; high values mean tight binding
# [1] = target: T1, FLI1 (Homo sapiens, UniProt Q01543 1-452); conditions: protein: recombinant; tags: N-terminal GST; dsDNA, one strand shown
# T1 sequence: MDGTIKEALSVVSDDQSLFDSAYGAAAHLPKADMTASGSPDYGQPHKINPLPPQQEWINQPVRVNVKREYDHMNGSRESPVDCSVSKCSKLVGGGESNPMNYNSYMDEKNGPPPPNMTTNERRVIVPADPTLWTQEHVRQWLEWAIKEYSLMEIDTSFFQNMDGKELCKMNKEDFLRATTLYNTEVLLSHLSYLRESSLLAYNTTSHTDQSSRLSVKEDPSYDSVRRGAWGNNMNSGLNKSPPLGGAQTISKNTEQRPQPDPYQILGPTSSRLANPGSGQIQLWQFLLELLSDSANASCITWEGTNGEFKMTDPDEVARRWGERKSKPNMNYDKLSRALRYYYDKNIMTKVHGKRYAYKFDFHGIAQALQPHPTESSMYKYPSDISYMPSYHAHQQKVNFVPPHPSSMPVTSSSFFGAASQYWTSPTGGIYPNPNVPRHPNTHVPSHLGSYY
# Summary of the method: (§1)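 Human transcription factors carrying a GST fusion were produced in yeast, bound to glutathione beads, tagged with DNA barcodes and pooled together with a tag-only sample. Each pool was held with 200 nmole of a random double-stranded 16-mer DNA library in Tris/NaCl/DTT/glycerol buffer for 30 min at room temperature, then washed, crosslinked in 0.1% formaldehyde, proximity-ligated with BsaI/T4 ligase (1 h, 37 °C), PCR-amplified and sequenced on an Illumina NextSeq500. Binding signal is the read frequency of each hexamer for a given factor divided by its frequency in the tag-only sample.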
# [2] = target: T2, ELK1 (Homo sapiens, UniProt P19419 1-428); conditions: protein: recombinant; tags: N-terminal GST; dsDNA, one strand shown
# T2 sequence: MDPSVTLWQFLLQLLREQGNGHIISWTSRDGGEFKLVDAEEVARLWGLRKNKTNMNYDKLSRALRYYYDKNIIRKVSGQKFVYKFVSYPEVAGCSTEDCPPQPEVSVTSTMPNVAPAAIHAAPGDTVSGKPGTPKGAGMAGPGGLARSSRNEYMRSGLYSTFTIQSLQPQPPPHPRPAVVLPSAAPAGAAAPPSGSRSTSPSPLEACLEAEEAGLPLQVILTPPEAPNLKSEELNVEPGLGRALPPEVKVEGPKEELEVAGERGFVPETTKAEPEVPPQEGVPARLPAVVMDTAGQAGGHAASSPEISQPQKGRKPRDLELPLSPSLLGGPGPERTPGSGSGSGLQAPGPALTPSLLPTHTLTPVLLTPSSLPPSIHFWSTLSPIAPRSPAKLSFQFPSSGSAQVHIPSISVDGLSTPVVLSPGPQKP
# Summary of the method: as §1
# [3] = target: T3, GABPA (Homo sapiens, UniProt Q06546 1-454); conditions: protein: recombinant; tags: N-terminal GST; dsDNA, one strand shown
# T3 sequence: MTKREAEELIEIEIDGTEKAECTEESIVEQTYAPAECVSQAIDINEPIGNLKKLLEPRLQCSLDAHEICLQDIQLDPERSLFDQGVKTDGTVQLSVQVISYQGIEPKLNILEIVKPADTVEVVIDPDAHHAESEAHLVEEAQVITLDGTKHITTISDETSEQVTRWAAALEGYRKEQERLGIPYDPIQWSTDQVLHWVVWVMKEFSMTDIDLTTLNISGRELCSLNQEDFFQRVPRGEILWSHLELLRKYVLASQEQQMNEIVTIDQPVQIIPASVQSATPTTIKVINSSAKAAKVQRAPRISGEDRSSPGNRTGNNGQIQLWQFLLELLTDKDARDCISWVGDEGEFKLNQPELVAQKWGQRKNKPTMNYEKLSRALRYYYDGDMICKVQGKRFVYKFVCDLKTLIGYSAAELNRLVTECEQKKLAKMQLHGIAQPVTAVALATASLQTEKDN
# Summary of the method: as §1
# [4] = target: T4, ERG (Homo sapiens, UniProt P11308 1-479); conditions: protein: recombinant; tags: N-terminal GST; dsDNA, one strand shown
# T4 sequence: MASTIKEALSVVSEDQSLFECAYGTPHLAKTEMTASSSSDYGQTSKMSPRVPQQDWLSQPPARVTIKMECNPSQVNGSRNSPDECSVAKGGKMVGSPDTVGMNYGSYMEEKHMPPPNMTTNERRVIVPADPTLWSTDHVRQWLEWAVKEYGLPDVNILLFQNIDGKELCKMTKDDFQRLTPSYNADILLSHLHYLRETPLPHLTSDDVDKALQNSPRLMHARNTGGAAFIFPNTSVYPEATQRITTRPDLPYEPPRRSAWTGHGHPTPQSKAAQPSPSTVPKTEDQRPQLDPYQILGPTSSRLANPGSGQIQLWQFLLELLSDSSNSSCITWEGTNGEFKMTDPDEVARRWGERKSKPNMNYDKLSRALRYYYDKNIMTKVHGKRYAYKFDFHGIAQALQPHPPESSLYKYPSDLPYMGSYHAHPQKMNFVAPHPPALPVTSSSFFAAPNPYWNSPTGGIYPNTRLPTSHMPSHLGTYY
# Summary of the method: as §1
# [5] = target: ELF1 (Homo sapiens, UniProt P32519 1-619); conditions: protein: recombinant; tags: N-terminal GST; dsDNA, one strand shown
# ELF1, sequence (P32519 whole entry): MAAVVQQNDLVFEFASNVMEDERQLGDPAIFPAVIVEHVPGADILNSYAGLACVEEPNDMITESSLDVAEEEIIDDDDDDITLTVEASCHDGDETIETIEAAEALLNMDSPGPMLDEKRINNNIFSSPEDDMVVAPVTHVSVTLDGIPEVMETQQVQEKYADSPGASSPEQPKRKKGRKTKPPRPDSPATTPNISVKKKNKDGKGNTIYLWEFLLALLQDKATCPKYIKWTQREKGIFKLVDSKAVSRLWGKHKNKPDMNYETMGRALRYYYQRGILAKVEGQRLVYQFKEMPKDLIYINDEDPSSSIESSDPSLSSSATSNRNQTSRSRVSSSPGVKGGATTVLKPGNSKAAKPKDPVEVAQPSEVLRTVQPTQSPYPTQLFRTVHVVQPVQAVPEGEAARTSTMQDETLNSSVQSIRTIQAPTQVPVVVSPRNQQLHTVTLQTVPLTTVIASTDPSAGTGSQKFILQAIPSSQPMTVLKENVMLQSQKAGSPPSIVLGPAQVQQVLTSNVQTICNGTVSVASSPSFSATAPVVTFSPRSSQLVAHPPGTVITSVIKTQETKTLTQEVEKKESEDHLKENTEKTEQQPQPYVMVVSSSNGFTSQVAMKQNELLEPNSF
# Summary of the method: as §1
# [6] = target: T5, EHF (Homo sapiens, UniProt Q9NZC4 1-300); conditions: protein: recombinant; tags: N-terminal GST; dsDNA, one strand shown
# T5 sequence: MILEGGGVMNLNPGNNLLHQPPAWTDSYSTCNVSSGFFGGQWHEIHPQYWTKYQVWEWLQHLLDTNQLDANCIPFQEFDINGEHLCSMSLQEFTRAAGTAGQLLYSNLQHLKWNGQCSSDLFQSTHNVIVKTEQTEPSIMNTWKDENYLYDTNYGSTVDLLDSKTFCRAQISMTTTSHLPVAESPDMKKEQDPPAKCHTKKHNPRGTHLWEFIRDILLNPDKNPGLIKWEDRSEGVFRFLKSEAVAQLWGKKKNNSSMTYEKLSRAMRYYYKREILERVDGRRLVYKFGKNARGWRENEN
# Summary of the method: as §1
# [7] = target: SPI1 (Homo sapiens, UniProt P17947 1-270); conditions: protein: recombinant; tags: N-terminal GST; dsDNA, one strand shown
# Summary of the method: as §1
# [8] = target: SPIB (Homo sapiens, UniProt Q01892 1-262); conditions: protein: recombinant; tags: N-terminal GST; dsDNA, one strand shown
# SPIB, sequence (Q01892 whole entry): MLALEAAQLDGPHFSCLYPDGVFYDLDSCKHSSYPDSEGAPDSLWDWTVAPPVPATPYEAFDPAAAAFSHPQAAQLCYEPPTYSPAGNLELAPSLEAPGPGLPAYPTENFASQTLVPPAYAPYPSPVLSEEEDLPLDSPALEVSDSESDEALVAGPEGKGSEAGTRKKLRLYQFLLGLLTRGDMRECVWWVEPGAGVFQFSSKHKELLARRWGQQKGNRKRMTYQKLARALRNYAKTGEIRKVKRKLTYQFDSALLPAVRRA
# Summary of the method: as §1
# [9] = target: T6, ELK3 (Homo sapiens, UniProt P41970 1-407); conditions: protein: recombinant; tags: N-terminal GST; dsDNA, one strand shown
# T6 sequence: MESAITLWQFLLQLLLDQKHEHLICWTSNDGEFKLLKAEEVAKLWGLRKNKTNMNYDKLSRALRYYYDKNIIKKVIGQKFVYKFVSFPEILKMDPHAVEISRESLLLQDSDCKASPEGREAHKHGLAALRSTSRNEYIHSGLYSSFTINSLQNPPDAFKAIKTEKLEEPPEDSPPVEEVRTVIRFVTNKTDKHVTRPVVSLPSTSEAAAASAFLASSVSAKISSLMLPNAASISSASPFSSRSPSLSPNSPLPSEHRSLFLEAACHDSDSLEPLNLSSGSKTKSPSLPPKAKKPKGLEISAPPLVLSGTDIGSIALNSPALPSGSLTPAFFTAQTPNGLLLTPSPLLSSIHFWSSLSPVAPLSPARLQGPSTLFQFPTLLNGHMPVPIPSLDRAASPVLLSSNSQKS
# Summary of the method: as §1
# [10] = target: T7, FEV (Homo sapiens, UniProt Q99581 1-238); conditions: protein: recombinant; tags: N-terminal GST; dsDNA, one strand shown
# T7 sequence: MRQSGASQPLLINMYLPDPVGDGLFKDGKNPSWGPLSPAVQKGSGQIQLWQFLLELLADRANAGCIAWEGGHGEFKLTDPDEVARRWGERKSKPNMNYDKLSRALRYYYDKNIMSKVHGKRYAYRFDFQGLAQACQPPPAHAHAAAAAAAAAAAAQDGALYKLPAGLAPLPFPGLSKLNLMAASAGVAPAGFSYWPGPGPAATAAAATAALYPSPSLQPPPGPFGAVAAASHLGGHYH
# Summary of the method: as §1
# [11] = target: ETV5 (Homo sapiens, UniProt P41161 1-510); conditions: protein: recombinant; tags: N-terminal GST; dsDNA, one strand shown
# ETV5, sequence (P41161 whole entry): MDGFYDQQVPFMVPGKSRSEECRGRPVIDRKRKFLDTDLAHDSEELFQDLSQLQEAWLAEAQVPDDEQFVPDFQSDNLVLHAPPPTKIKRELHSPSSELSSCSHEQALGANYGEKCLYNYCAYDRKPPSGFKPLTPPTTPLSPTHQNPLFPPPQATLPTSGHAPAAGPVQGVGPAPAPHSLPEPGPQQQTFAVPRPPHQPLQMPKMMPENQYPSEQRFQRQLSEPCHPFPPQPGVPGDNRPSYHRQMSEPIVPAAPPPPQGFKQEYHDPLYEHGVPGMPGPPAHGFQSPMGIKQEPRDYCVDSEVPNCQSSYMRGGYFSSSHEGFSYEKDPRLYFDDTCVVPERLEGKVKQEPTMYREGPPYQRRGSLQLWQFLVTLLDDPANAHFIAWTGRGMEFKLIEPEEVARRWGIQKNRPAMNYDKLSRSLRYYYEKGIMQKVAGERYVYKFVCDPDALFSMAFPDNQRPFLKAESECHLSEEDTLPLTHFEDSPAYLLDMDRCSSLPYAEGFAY
# Summary of the method: as §1
# [12] = target: HSF1 (Homo sapiens, UniProt Q00613 1-529); conditions: protein: recombinant; tags: N-terminal GST; chain copies: 3; dsDNA, one strand shown
# HSF1, sequence (Q00613 whole entry): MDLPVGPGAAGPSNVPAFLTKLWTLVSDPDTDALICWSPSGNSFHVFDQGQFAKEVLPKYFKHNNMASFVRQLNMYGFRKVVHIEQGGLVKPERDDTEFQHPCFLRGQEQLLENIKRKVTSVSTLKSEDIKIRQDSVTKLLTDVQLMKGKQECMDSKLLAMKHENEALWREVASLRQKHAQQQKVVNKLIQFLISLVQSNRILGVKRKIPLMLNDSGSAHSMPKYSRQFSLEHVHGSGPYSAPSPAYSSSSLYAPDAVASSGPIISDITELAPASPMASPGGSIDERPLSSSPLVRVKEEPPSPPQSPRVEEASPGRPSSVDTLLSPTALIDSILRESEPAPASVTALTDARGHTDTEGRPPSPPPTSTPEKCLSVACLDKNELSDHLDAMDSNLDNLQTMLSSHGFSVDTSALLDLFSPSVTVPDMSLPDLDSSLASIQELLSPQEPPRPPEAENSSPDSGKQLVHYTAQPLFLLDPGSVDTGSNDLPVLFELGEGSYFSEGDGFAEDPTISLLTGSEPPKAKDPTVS
# Summary of the method: as §1
# [13] = target: T8, SPIC (Homo sapiens, UniProt Q8N5J4 1-248); conditions: protein: recombinant; tags: N-terminal GST; dsDNA, one strand shown
# T8 sequence: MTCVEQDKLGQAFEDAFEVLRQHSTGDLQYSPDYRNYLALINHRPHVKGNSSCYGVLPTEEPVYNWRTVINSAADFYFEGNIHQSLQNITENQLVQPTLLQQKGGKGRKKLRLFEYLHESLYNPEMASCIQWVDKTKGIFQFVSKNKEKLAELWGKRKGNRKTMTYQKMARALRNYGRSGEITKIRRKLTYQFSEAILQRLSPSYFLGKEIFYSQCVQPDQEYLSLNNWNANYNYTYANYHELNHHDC
# Summary of the method: as §1
# [14] = target: ELF4 (Homo sapiens, UniProt Q99607 1-663); conditions: protein: recombinant; tags: N-terminal GST; dsDNA, one strand shown
# ELF4, sequence (Q99607 whole entry): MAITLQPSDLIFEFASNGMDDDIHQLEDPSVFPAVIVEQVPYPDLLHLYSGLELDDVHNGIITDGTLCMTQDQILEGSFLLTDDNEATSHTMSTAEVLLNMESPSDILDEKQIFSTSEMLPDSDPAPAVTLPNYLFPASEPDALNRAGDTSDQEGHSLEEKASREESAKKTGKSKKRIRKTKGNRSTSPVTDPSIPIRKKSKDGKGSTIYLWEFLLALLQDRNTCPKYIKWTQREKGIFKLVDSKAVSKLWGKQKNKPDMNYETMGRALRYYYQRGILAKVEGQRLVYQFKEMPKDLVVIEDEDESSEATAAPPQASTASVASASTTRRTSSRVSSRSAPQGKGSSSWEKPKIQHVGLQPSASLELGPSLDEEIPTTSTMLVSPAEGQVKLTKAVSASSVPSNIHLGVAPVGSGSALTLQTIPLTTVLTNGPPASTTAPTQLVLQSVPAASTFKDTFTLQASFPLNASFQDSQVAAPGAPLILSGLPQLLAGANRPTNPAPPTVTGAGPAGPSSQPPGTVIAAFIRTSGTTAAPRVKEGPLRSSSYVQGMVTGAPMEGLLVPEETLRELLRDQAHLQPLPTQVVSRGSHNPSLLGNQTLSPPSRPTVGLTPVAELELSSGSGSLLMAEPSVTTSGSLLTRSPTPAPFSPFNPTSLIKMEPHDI
# Summary of the method: as §1
# [15] = target: T9, ELK4 (Homo sapiens, UniProt P28324-2 1-405); conditions: protein: recombinant; tags: N-terminal GST; dsDNA, one strand shown
# T9 sequence: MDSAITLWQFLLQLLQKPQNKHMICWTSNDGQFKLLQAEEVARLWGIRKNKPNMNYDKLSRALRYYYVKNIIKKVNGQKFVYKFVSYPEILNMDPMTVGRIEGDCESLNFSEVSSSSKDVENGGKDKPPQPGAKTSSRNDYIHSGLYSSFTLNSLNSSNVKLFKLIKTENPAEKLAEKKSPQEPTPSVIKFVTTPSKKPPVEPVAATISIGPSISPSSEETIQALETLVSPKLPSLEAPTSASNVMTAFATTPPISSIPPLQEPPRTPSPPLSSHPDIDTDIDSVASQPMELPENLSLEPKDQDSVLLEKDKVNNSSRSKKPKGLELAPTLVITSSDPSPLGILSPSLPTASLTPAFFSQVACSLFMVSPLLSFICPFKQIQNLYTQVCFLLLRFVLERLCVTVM
# Summary of the method: as §1
# [16] = target: T10, ETV2 (Homo sapiens, UniProt O00321 1-342); conditions: protein: recombinant; tags: N-terminal GST; dsDNA, one strand shown
# T10 sequence: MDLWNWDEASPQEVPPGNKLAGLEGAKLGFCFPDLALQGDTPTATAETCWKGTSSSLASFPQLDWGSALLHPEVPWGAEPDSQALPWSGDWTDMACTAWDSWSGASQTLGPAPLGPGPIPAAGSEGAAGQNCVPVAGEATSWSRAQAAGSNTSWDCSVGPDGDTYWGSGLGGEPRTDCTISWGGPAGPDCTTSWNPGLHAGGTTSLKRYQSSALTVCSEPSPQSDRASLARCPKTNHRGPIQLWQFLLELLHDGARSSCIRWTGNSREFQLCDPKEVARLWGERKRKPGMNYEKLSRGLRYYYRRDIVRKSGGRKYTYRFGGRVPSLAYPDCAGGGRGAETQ
# Summary of the method: as §1
# [17] = target: T11, ELF3 (Homo sapiens, UniProt P78545 1-371); conditions: protein: recombinant; tags: N-terminal GST; dsDNA, one strand shown
# T11 sequence: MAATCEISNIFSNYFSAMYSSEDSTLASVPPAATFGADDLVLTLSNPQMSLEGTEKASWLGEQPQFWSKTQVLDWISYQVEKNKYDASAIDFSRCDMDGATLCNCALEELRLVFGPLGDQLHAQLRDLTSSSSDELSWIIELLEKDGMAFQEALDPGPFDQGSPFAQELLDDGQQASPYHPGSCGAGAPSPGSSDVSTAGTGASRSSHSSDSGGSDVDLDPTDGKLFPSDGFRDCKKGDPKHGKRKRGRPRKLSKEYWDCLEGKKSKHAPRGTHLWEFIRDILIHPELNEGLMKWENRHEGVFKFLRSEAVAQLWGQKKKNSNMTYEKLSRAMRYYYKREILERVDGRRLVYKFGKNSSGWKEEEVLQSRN
# Summary of the method: as §1
# [18] = target: CRX (Homo sapiens, UniProt O43186 1-299); conditions: protein: recombinant; tags: N-terminal GST; dsDNA, one strand shown
# CRX, sequence (O43186 whole entry): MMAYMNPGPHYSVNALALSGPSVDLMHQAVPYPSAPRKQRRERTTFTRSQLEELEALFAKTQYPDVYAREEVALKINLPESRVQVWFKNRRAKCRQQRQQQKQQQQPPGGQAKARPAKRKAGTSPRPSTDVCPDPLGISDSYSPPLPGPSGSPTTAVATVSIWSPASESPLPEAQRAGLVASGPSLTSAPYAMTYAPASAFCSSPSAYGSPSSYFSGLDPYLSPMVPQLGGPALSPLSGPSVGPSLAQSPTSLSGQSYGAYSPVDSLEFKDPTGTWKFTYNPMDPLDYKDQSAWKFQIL
# Summary of the method: as §1
# [19] = target: ETV1 (Homo sapiens, UniProt P50549 1-477); conditions: protein: recombinant; tags: N-terminal GST; dsDNA, one strand shown
# ETV1, sequence (P50549 whole entry): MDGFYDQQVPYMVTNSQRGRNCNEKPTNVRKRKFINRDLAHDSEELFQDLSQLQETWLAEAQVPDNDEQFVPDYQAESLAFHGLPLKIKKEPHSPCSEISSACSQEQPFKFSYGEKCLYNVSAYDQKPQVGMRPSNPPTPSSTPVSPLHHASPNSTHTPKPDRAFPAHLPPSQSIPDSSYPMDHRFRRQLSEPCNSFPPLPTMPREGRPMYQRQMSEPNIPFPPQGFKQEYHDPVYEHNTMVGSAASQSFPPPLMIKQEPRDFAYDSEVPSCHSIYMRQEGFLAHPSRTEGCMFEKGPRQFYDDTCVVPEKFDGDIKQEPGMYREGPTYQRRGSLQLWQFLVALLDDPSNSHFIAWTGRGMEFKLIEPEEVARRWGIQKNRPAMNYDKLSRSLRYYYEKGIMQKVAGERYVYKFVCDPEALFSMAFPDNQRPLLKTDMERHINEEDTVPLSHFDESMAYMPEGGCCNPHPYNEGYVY
# Summary of the method: as §1
sequence,measurement,setting,value
ACGACT,binding signal,[1],"1.27 fold enrichment (6-mer frequency, TF over GST control)"
same,binding signal,[2],"1.28 fold enrichment (6-mer frequency, TF over GST control)"
same,binding signal,[3],"1.36 fold enrichment (6-mer frequency, TF over GST control)"
same,binding signal,[4],"1.24 fold enrichment (6-mer frequency, TF over GST control)"
same,binding signal,[5],"1.19 fold enrichment (6-mer frequency, TF over GST control)"
same,binding signal,[6],"1.17 fold enrichment (6-mer frequency, TF over GST control)"
same,binding signal,[7],"1.27 fold enrichment (6-mer frequency, TF over GST control)"
same,binding signal,[8],"1.17 fold enrichment (6-mer frequency, TF over GST control)"
same,binding signal,[9],"1.24 fold enrichment (6-mer frequency, TF over GST control)"
same,binding signal,[10],"1.28 fold enrichment (6-mer frequency, TF over GST control)"
same,binding signal,[11],"1.15 fold enrichment (6-mer frequency, TF over GST control)"
same,binding signal,[12],"1.2 fold enrichment (6-mer frequency, TF over GST control)"
same,binding signal,[13],"1.26 fold enrichment (6-mer frequency, TF over GST control)"
same,binding signal,[14],"1.23 fold enrichment (6-mer frequency, TF over GST control)"
same,binding signal,[15],"1.39 fold enrichment (6-mer frequency, TF over GST control)"
same,binding signal,[16],"1.27 fold enrichment (6-mer frequency, TF over GST control)"
same,binding signal,[17],"1.11 fold enrichment (6-mer frequency, TF over GST control)"
same,binding signal,[18],"1.19 fold enrichment (6-mer frequency, TF over GST control)"
same,binding signal,[19],"1.29 fold enrichment (6-mer frequency, TF over GST control)"
